About 79,000 compounds went through this panel and 15% of them were active in at least one assay; those are over-represented in the sample as a whole. Activity calls are given as the source filed them. Cut-off read from the data, not from the text of the source: active = growth inhibition above about 70%; inactive = the rest.
Columns and labels:
[1] = NCI Yeast Anticancer Drug Screen. Data for the rad52 strain (AID 147);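 note: 0% = growth of vehicle-treated control cultures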; details: S. cerevisiae rad52 mutant growth inhibition, stronger effect = higher value
Procedure, shortened: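 Growth of repair-deficient yeast cells was compared between compound-treated and vehicle-treated cultures to give percent inhibition.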

[2] = NCI Yeast Anticancer Drug Screen. Data for the wt1 strain (AID 149);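 note: 0% = growth of vehicle-treated wt1 cultures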; details: S. cerevisiae wt1 strain (SPY 50644) growth inhibition, stronger effect = higher value
Procedure, shortened: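 Compounds are added to wt1 yeast cultures. Growth is then measured. Inhibition is expressed relative to vehicle-treated controls.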

[3] = NCI Yeast Anticancer Drug Screen. Data for the rad50EPP+ strain (AID 151);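 note: 0% = growth of vehicle-treated control cultures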; details: S. cerevisiae rad50 mutant strain, stronger effect = higher value
Procedure, shortened: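 Measured: growth inhibition of rad50EPP+ yeast. Reference: vehicle-treated controls. Screen uses strains with defined genetic alterations in DNA damage repair or cell cycle control.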

[4] = NCI Yeast Anticancer Drug Screen. Data for the mgt1 strain (AID 153); details: S. cerevisiae mgt1 mutant growth inhibition, stronger effect = higher value
Procedure, shortened: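 Compounds were applied to mgt1 mutant yeast, and growth was then compared against vehicle-treated control cultures to give percent inhibition.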

[5] = NCI Yeast Anticancer Drug Screen. Data for the rad50 strain (AID 155);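 note: 0% = growth of vehicle-only cultures of the same strain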; details: S. cerevisiae rad50 strain growth inhibition, stronger effect = higher value
Procedure, shortened: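 Inhibition values express reduced yeast growth in compound-treated cultures relative to vehicle-treated controls.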

[6] = NCI Yeast Anticancer Drug Screen. Data for the mec2-1 strain (AID 157); details: S. cerevisiae mec2-1 strain, stronger effect = higher value
Procedure, shortened: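 Compounds were applied to mec2-1 yeast cells. Their growth was then compared with that of vehicle-treated cultures to give growth inhibition.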

[7] = NCI Yeast Anticancer Drug Screen. Data for the rad14 strain (AID 159);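 note: 0% = growth of vehicle-treated control cultures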; details: S. cerevisiae rad14 strain growth inhibition, stronger effect = higher value
Procedure, shortened: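 A mutant yeast strain defective in DNA damage repair is treated with compound; inhibition of its growth is scored against untreated, vehicle-exposed cultures.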

[8] = NCI Yeast Anticancer Drug Screen. Data for the sgs1 mgt1 strain (AID 161);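 note: 0% = growth of cultures given vehicle only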; details: S. cerevisiae sgs1 mgt1 strain, stronger effect = higher value
Procedure, shortened: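 Compounds are added to genetically altered yeast, and growth is compared with cultures given vehicle alone to give percent inhibition.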

[9] = NCI Yeast Anticancer Drug Screen. Data for the CLN2oe strain (AID 163);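 note: 0% = growth of vehicle-only control cultures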; details: S. cerevisiae CLN2oe strain, stronger effect = higher value
Procedure, shortened: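 Cells of an engineered yeast line with disturbed cell-cycle regulation are treated with compound. Inhibition of growth is then calculated relative to the vehicle-treated reference.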

[10] = NCI Yeast Anticancer Drug Screen. Data for the cln2 rad14 strain (AID 165);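 note: 0% = growth equal to vehicle treated cultures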; details: S. cerevisiae cln2 rad14 strain, stronger effect = higher value
Procedure, shortened: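 Strain: cln2 rad14 yeast, altered in cell cycle control and DNA damage repair. Read-out: growth inhibition vs vehicle.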

[11] = NCI Yeast Anticancer Drug Screen. Data for the bub3 strain (AID 167); details: S. cerevisiae bub3 mutant strain, stronger effect = higher value
Procedure, shortened: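 Steps: expose the mutant yeast strain to compound; grow alongside vehicle-treated cultures; measure growth; express inhibition against the vehicle cultures.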

[12] = NCI Yeast Anticancer Drug Screen. Data for the wt2 strain (AID 169);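 note: 0% = growth of vehicle-treated yeast cultures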; details: S. cerevisiae wt2 strain growth inhibition, stronger effect = higher value
Procedure, shortened: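 Growth of compound-treated yeast is measured and expressed as inhibition relative to vehicle-only controls.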

[13] = NCI Yeast Anticancer Drug Screen. Data for the sgs1 strain (AID 173);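 note: 0% = growth of vehicle-only control cultures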; details: S. cerevisiae sgs1 mutant, stronger effect = higher value
Procedure, shortened: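 Strain with an altered DNA repair or cell cycle pathway exposed to compound. Growth then measured. Value = inhibition versus vehicle control.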

[14] = NCI Yeast Anticancer Drug Screen. Data for the mlh1 rad18 strain (AID 175); details: S. cerevisiae mlh1 rad18 strain growth inhibition, stronger effect = higher value
Procedure, shortened: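 A repair-deficient yeast strain is exposed to test compound, and growth is scored relative to vehicle-treated controls.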

[15] = NCI Yeast Anticancer Drug Screen. Data for the rad18 strain (AID 177); details: S. cerevisiae rad18 mutant growth inhibition, stronger effect = higher value
Procedure, shortened: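 DNA-repair-defective yeast; compound treatment; growth inhibition scored against vehicle.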

[16] = at 5.0 µM (retest, dose inferred, filed as 0.5)
[17] = at 50.0 µM (retest, dose inferred, filed as 5.0)

Measured: growth inhibition

Cc1cc[n+](C2=C(Nc3cccc(C(F)(F)F)c3)C(=O)c3ccccc3C2=O)cc1
inactive: [1]; at 1.2 µM 5% | [1]; at 3.7 µM 5% | [1]; at 11.0 µM 7% | [1]; at 33.0 µM 21% | [1]; at 100.0 µM 55% | [2]; at 1.2 µM 0% | [2]; at 3.7 µM 2% | [2]; at 11.0 µM 4% | [2]; at 33.0 µM 7% | [2]; at 100.0 µM 12% | [3]; at 1.2 µM 7% | [3]; at 3.7 µM 9% | [3]; at 11.0 µM 12% | [3]; at 33.0 µM 29% | [3]; at 100.0 µM 30% | [4]; at 1.2 µM -1% | [4]; at 3.7 µM 0% | [4]; at 11.0 µM 1% | [4]; at 33.0 µM 10% | [4]; at 100.0 µM 12% | [5]; at 1.2 µM 2% | [5]; at 3.7 µM 3% | [5]; [16] 10% | [5]; at 11.0 µM 8% | [5]; at 33.0 µM 34% | [5]; at 100.0 µM 59% | [6]; at 1.2 µM 1% | [6]; at 3.7 µM 4% | [6]; [16] 8% | [6]; at 11.0 µM -17% | [6]; at 33.0 µM -14% | [6]; [17] 36% | [6]; at 50.0 µM 68.2% | [6]; at 100.0 µM 10% | [7]; at 1.2 µM 0% | [7]; at 3.7 µM -8% | [7]; at 11.0 µM -5% | [7]; at 33.0 µM 0% | [7]; at 100.0 µM 14% | [8]; [16] 6% | [8]; [17] 39% | [8]; at 50.0 µM 62% | [9]; at 1.2 µM 3% | [9]; at 3.7 µM 4% | [9]; at 11.0 µM 6% | [9]; at 33.0 µM -3% | [9]; at 100.0 µM -4% | [10]; [16] 6% | [10]; [17] -4% | [10]; at 50.0 µM 46.4% | [11]; at 1.2 µM 4% | [11]; at 3.7 µM 5% | [11]; [16] 1% | [11]; at 11.0 µM 9% | [11]; at 33.0 µM 13% | [11]; [17] 49% | [11]; at 50.0 µM 46.8% | [11]; at 100.0 µM 44% | [12]; at 1.2 µM 1% | [12]; at 3.7 µM 1% | [12]; at 11.0 µM 3% | [12]; at 33.0 µM 8% | [12]; at 100.0 µM 12% | [13]; at 1.2 µM 0% | [13]; at 3.7 µM -1% | [13]; at 11.0 µM 0% | [13]; at 33.0 µM 3% | [13]; at 100.0 µM 16% | [14]; [16] 3% | [14]; [17] 3% | [14]; at 50.0 µM 61.9% | [15]; at 1.2 µM 2% | [15]; at 3.7 µM -1% | [15]; at 11.0 µM 3% | [15]; at 33.0 µM 2% | [15]; at 100.0 µM 5%
active: [5]; [17] 80% | [5]; at 50.0 µM 86.8%

— PubChem BioAssay (NCI)
